Screens: PubChem, several laboratories
RN4220 kill = kills Staphylococcus aureus RN4220. S. aureus RN4220 growth, OD600, 16 h. inhibition, % (no concentration beside the values). 0.33% of 330,000 active; in the data active means inhibition above about 85%
Yp Topo-I inh = Y. pestis Topo-I inhibition via cleavage products | Y. pestis Topo-I cleavage product accumulation, plate reader | 0.064% of 360,000 active | activity, % at 10 µM; in the data active means activity above about 50%, passing the limit was not always enough; inconclusive means no clear call, values can overlap the other calls
Sa ugtP lethal = compounds lethal to S. aureus RN4220 ugtP deletion mutant; OD600 growth, 16 h; growth inhibition, % (concentration not given with the values); 0.54% of 330,000 active; in the data active means growth inhibition above about 68%
PfHsp40 yeast = restores yeast growth despite PfHsp40 toxicity | 0.68% of 340,000 active | growth rescue, % at 12.5 µM | AID 504582 | S. cerevisiae expressing PfHsp40, growth rescue, ATP luminescence; in the data active means growth rescue above about 28%, passing the limit was not always enough; inconclusive means no clear call, values can overlap the other calls;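 further: yeast W303a lacking pdr1 and pdr3 grown in galactose medium; growth measured after three days at 30 °C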
BJeLR viability = BJeLR cell viability loss | BJeLR (HRASV12) viability, CellTiter-Glo ATP luminescence, 48 h | inhibition, % (no concentration beside the values) | 0.17% of 300,000 active | AID 1554; in the data active means inhibition above about 50%; inconclusive means no clear call, values can overlap the other calls
PrP UTR inh = inhibition of PrP 5' UTR reporter expression; cell-based PrP 5' UTR mRNA reporter, plate reader; inhibition, % (no concentration beside the values); 0.35% of 340,000 active; AID 488862; in the data active means inhibition above about 52%
PrP 5UTR single = prion 5' UTR mRNA inhibition, cherry-pick retest; shares compounds with PrP UTR inh; 48% of 1,100 active; cell-based prion protein 5' UTR reporter, plate reader; AID 504592; inhibition, % at 2.5 µM; in the data active means inhibition above about 54%; inconclusive means no clear call, values can overlap the other calls
Numbers stand for hits; . = inactive; ? = inconclusive; / = no result given. Sampled rows, rich in hits. Any-hit rate of the full collection: about 1.4%.

SMILES	RN4220 kill	Yp Topo-I inh	Sa ugtP lethal	PfHsp40 yeast	BJeLR viability	PrP UTR inh	PrP 5UTR single
Cn1cccc1/C=C1\SC(=Nc2ccc(O)cc2)NC1=O	.	.	.	.	62.3	68.8	82.3
CC(C)(C)OC(=O)N1CCN(C(=O)c2[nH]cnc2C(=O)NC(Cc2ccccc2)C(=O)OCc2ccccc2)CC1 (stereo not drawn)	.	/	.	/	/	/	/
COc1ccc(S(=O)(=O)Nc2ccc3c(c2)C(=O)N(C(C)CO)CC(C)C(CN(C)C(=O)NC2CCCCC2)O3)cc1 (stereo not drawn)	.	/	.	/	/	/	/
O=C(COC(=O)C1CCC1)Nc1ccccc1Sc1ccccc1	.	.	.	.	.	.	/
NC(CO)c1cn(C(CCC(=O)O)C(=O)N2CCNCC2)nn1 (stereo not drawn)	.	/	.	/	/	/	/
CCOC(=O)Cc1csc(N/N=C/c2ccc(Cl)cc2)n1	/	.	/	.	.	65.9	.
O=C(C1=CC(c2csc3ccccc23)CC(OCCCCO)O1)N1CCN(Cc2ccccc2)CC1 (stereo not drawn)	.	/	.	/	/	/	/
C#C[C@]1(O)CC[C@H]2[C@@H]3CCc4cc(OC)ccc4[C@H]3CC[C@@]21C	/	.	/	.	.	.	/
CCc1ccc(C2CC=C(C(=O)O)C(c3ccccc3F)N2S(=O)(=O)c2ccc(C)cc2)cc1 (stereo not drawn)	.	/	.	/	/	/	/
CCn1c(=O)c(C(=O)NNC(=O)Cc2ccccc2)c(O)c2ccccc21	.	.	.	.	.	.	/
CCOc1ccccc1C1C2=C(COC2=O)Nc2cc3c(cc21)OCO3 (stereo not drawn)	.	.	.	.	.	64.2	81.6
CCCCCC(=O)NC(=S)Nc1ccc(Br)cc1C	.	.	.	.	.	57.2	.
CC1(C)c2[nH]c3ccccc3c2CC2C(=O)N(c3cc(F)ccc3F)C(=O)N21 (stereo not drawn)	.	/	.	/	/	/	/
C#CCOCCOCCOCCNc1nc(N2CCN(C(=O)C(CCCCN)n3cc(C(N)C(C)CC)nn3)CC2)nc(N2CCN(C(=O)C(Cc3cc4ccccc4[nH]3)n3cc(C(N)C(C)CC)nn3)CC2)n1 (stereo not drawn)	.	/	.	/	/	/	/
CCCc1cc(C(N)=O)c(NC(=O)c2ccoc2C)s1	.	.	.	.	.	.	/
CCC(=O)Oc1ccc(C(CC)C(CC)c2ccc(OC(=O)CC)cc2)cc1 (stereo not drawn)	/	.	/	.	.	58.0	.
CC(=O)n1cc(C2C=C(C(=O)NCc3ccccc3)OC(OCCCCO)C2)c2ccccc21 (stereo not drawn)	.	/	.	/	/	/	/
c1ccc(-c2cc3ccccc3[nH]2)cc1	.	.	.	.	.	.	/
Cc1cccc(C)c1OCc1n[nH]c(=S)o1	.	.	.	.	.	73.2	.
CCN1C(Nc2ccccc2)=NCC1Cc1ccccc1 (stereo not drawn)	.	/	.	/	/	/	/
Cc1ccc(S(=O)(=O)NC2CCCC2)cc1C	.	.	.	.	.	.	/
CCN1C(=O)C2C(c3ccc(-c4cccc(Cl)c4)c(OC)c3)N3CCCC[C@@]3(C(=O)OC)C2C1=O (stereo partly drawn)	.	/	.	/	/	/	/
Cc1nc(COC(=O)c2ccc(S(=O)(=O)N3CCCC3)cc2)cs1	.	.	.	.	.	89.4	.
C=C(C)C(=O)Nc1cccc(C2=NOC3(C2)CC(C(N)=O)N(C(=O)c2ccc(Cl)cc2)C3)c1 (stereo not drawn)	.	/	.	/	/	/	/
O=C(c1ccc2c3c(cccc13)CC2)C1CCCN(Cc2ccccn2)C1 (stereo not drawn)	.	.	.	.	.	.	/
SMILES	RN4220 kill	Yp Topo-I inh	Sa ugtP lethal	PfHsp40 yeast	BJeLR viability	PrP UTR inh	PrP 5UTR single
Cc1ccc([N+](=O)[O-])c(OCCN2C(=O)NC(C)(C)C2=O)c1	.	.	.	.	.	52.9	.
CCOC1OC(C(=O)N2CCN(Cc3ccc4c(c3)OCO4)CC2)=CC(C2CC2)C1CCCO (stereo not drawn)	.	/	.	/	/	/	/
O=[N+]([O-])c1ccc(C=Nn2c(CO)nc3ccccc32)s1	.	/	.	/	/	/	/
CCc1ccn2cc(-c3ccc4c(c3)OCO4)nc2c1	.	.	.	.	.	74	84
O=c1[nH]c2cc([N+](=O)[O-])ccc2c2ccc([N+](=O)[O-])cc12	/	.	/	.	/	88.2	.
CCN1C/C(=C/c2cccc([N+](=O)[O-])c2)C(=O)/C(=C/c2cccc([N+](=O)[O-])c2)C1	.	.	.	.	/	66.5	61.2
c1ccc(-c2noc(-c3ccc4c(c3)OCO4)n2)nc1	.	.	.	.	91.6	85.9	84.5
COc1ccc(C(=O)Nc2ccc(C)cn2)c(OC)c1	.	.	.	.	.	78.8	75.1
C(=N\Nc1nc2ccccc2[nH]1)/c1ccccn1	/	.	/	.	54	52	?
CC(C)CCCCCCCCCCCCC(=O)NCC(=O)NC1C(O)C(O)C(Nc2ncnc3nc[nH]c23)OC1C(O)CO (stereo not drawn)	/	.	/	.	/	89.5	86.3
CN1C2CCC1CC(OC1c3ccccc3CCc3ccccc31)C2 (stereo not drawn)	.	/	.	/	/	/	/
Oc1ccc(CNc2ccccc2)c2cccnc12	.	.	.	.	.	.	/
Cc1sc(NC(=S)NC(=O)CCc2ccccc2)c(C(N)=O)c1C	.	.	.	.	/	54.5	81.1
O=S1(=O)CC(N2CCCCC2)C(N2CCCCC2)C1 (stereo not drawn)	.	.	.	.	.	69.3	.
COc1ccc(-c2cc(CS(=O)(=O)c3ccccc3)on2)cc1	.	.	.	.	.	.	/
CC(C)c1oc(=O)cc2c1C(O)C1OC(=O)[C@@]3(C)CCC(O)[C@@]2(C)C13 (stereo partly drawn)	.	/	.	/	/	/	/
O=C(NC1CC1)c1ccc(-c2nc3ccccc3s2)s1	.	.	.	.	.	65.9	?
CC(C)CNC(=O)COC(=O)C1c2ccccc2Oc2ccccc21	.	.	.	.	.	76.8	.
O=C(N/N=C/c1c(O)n(CCc2ccccc2)c(=O)[nH]c1=O)c1ccccc1O	.	.	.	.	.	.	/
COC(=O)c1ccc2nc(-c3ccc4c(c3)OCO4)cn2c1	.	.	.	.	.	.	/
Cc1ccc2c(c1)NC(=O)[C@@]1(C)C(c3ccccc3)C3COc4ccc(Cl)cc4C3N1C2=O (stereo partly drawn)	.	/	.	/	/	/	/
O=C(Nc1ccc(F)cc1)Nc1ccc(S(=O)(=O)N2CCCC2)cc1	.	.	.	.	/	.	/
COC(=O)c1ccc(Oc2cc(C)nc(-n3nc(C)cc3C)n2)cc1	.	.	.	.	.	59.0	89.0
COc1ccc(NC(=O)Nc2ccc3c(c2)C(=O)N(C(C)CO)CC(C)C(CN(C)C(=O)Nc2c(C)noc2C)O3)cc1 (stereo not drawn)	.	/	.	/	/	/	/
C=CCNC(=O)C1CCN(C(=O)c2ccc(-c3ccccc3)cc2)CC1	.	.	.	.	.	60.0	?
CCCNC(=O)N1C2CCC1C(C(=O)OC)=C(c1ccc(C(C)=O)cc1)C2 (stereo not drawn)	.	/	.	/	/	/	/
O=C1OCC2=C1C(c1ccc(F)cc1)c1cc3c(cc1N2)OCCO3 (stereo not drawn)	.	.	.	.	/	53.6	87.9
